The list is not random: actives were taken first. Their share in the collection is about 2.5%.
ASK1 primary = inhibitors of human ASK1 kinase; AlphaScreen MKK6 phosphorylation by ASK1, luminescence; inhibition, % at 7.44 µM; hit rate 0.99% among 22,000; Q99683; AID 1159602; in the data active means inhibition above about 35%;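 further: 0% = median of compound wells and 100% = no enzyme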
ULK1 inh = inhibitors of human ULK1 kinase; hit rate 1.9% among 30,000; AlphaScreen Atg13 phosphorylation by ULK1, luminescence; AID 1259251; inhibition, % at 5.96 µM; O75385; in the data active means inhibition above about 43%;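 further: 0% = median of compound wells and 100% = no enzyme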
AlphaScreen intf = AlphaScreen optical interference dose response, ASK1 counter-screen; shares compounds with ASK1 primary; AlphaScreen TruHits beads, signal interference counterscreen; IC50, µM; hit rate 20% among 220; AID 1159604;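 active means IC50 of 10 µM or lower in the counterscreen; inactive means IC50 above 10 µM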;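 further: loss of AlphaScreen light from TruHits beads alone with no ASK1 enzyme present; potency of signal reduction so a low IC50 flags an assay artifact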
An asterisk follows results filed as active.

How did CCN(CC)c1nc(Nc2ccc3c(c2)OCO3)nc(N2CCN(Cc3ccc4c(c3)OCO4)CC2)n1 do in these assays?
ASK1 primary: 28; ULK1 inh: 7

How did c1ccc(Nc2cc(Nc3ccc4c(c3)OCO4)ncn2)cc1 do in these assays?
ASK1 primary: 4; ULK1 inh: 6

What do the screens show for `COc1ccc(CCNc2nc(Nc3cnccn3)nc3c2ncn3C2CCCCC2)cc1`?
ASK1 primary: -1; ULK1 inh: 15

What do the screens show for `COc1cc(N2CCOCC2)ccc1Nc1ncc(Cl)c(Nc2ccccc2C(=O)NC2CC2)n1`?
ASK1 primary: -3; ULK1 inh: 12

How did Cn1cc(-c2ccc3cnc(Nc4ccc(-n5cnc(N6CCOCC6)n5)cc4)nc3c2)cn1 do in these assays?
ASK1 primary: 48*; ULK1 inh: 56*; AlphaScreen intf: >19

Results for CN(C)c1cc(F)cc(-c2ccnc(Nc3ccc(-n4cnc(N5CCC(O)CC5)n4)cc3)n2)c1 ?
ASK1 primary: 39*; ULK1 inh: -33; AlphaScreen intf: >19

What do the screens show for `O=C(Nc1nc2c(s1)CN(Cc1ccccc1)CC2)C1CCCCC1`?
ULK1 inh: 0

What do the screens show for `CN(C)CCN(Cc1ccccc1)C(=O)c1nc2ccc(-c3cn[nH]c3)cc2s1`?
ASK1 primary: -16; ULK1 inh: -2

What do the screens show for `c1cc(-n2cnc3c(Nc4ccc(N5CCOCC5)cc4)nc(N4CCN(Cc5ccc6c(c5)OCO6)CC4)nc32)cs1`?
ASK1 primary: 51*; ULK1 inh: 19; AlphaScreen intf: inactive

What do the screens show for `COc1cc2nc(Nc3nccc4ccccc34)nc(Nc3ccc(NC(C)=O)cc3)c2cc1OC`?
ASK1 primary: 69*; ULK1 inh: -2; AlphaScreen intf: >19

How did CN(CC1CC1)C(=O)c1ccc(N)cc1Cl do in these assays?
ULK1 inh: 6

How did Cc1cc(-c2cccc3cnc(Nc4ccc(-n5cnc(C)n5)cc4)nc23)ccn1 do in these assays?
ASK1 primary: 3; ULK1 inh: -14

How did Cc1n[nH]c(C)c1-c1cc(F)cc(-c2ccnc(Nc3ccc(-n4cnc(N5CCOCC5)n4)cc3)n2)c1 do in these assays?
ASK1 primary: 48*; ULK1 inh: 13; AlphaScreen intf: >19

How did Nc1cccc(-c2cccc(C(=O)Nc3ccccc3)n2)c1 do in these assays?
ASK1 primary: -3; ULK1 inh: 1

Results for Cc1ccc(-c2ncn(-c3ccc(Nc4ncc5cccc(-c6nccs6)c5n4)cc3)n2)cn1 ?
ASK1 primary: 20; ULK1 inh: 3

How did COc1ccc(CCNc2nc(Nc3cccc(N(C)C)c3)nc3c2ncn3C2CCCCC2)cc1 do in these assays?
ASK1 primary: 5; ULK1 inh: 5

Results for Oc1ccc(CCNc2nc(N3CCN(Cc4ccc5c(c4)OCO5)CC3)nc3c2ncn3-c2ccsc2)cc1 ?
ASK1 primary: 38*; ULK1 inh: 19; AlphaScreen intf: inactive

Results for CCCNc1nc(-c2ccc(N3CCN(C)CC3)cc2)nc2c1ncn2CCN1CCCC1=O ?
ASK1 primary: -2; ULK1 inh: -1

What do the screens show for `COc1cc2nc(Nc3ccccc3)nc(NCCOc3ccccc3)c2cc1OC`?
ASK1 primary: -6; ULK1 inh: -18

What do the screens show for `FC(F)(F)c1cccc(CNc2nc(Nc3ccc4ncccc4c3)nc3c2ncn3-c2ccccc2)c1`?
ASK1 primary: 8; ULK1 inh: -13

What do the screens show for `Cc1noc(C)c1-c1nc(N)c2ncn(C(C)C)c2n1`?
ASK1 primary: -3; ULK1 inh: 7

How did COc1cc2nc(Nc3cccc(N(C)C)c3)nc(Nc3ccc4c(c3)OCO4)c2cc1OC do in these assays?
ASK1 primary: 61*; ULK1 inh: 0; AlphaScreen intf: 3.6*

Results for CN(c1ncccc1CNc1cc(Nc2ccc3[nH]c(=O)oc3c2)ncc1C(F)(F)F)S(C)(=O)=O ?
ASK1 primary: 23; ULK1 inh: 39

What do the screens show for `Cc1nn(C)c(C)c1-c1cccc(C(=O)NCc2cccnc2)c1`?
ASK1 primary: 6; ULK1 inh: 12

What do the screens show for `Cn1ccc(-c2ccccc2Nc2nc(Nc3ccc(N4CCOCC4)cc3)ncc2Cl)n1`?
ASK1 primary: 30; ULK1 inh: 15

Results for CN(C)c1cccc(Nc2nc(Nc3ccc(N4CCOCC4)cc3)c3[nH]cnc3n2)c1 ?
ASK1 primary: 36*; ULK1 inh: -3; AlphaScreen intf: inactive

Results for CNC(=O)c1ccccc1Nc1cc(Nc2ncccn2)ncc1C(F)(F)F ?
ASK1 primary: 10; ULK1 inh: 19

What do the screens show for `COc1cc(Nc2nc(-c3ccc(N4CCOCC4)nc3)nc3c2ncn3Cc2ccc(C(F)(F)F)cc2)cc(OC)c1OC`?
ASK1 primary: 11; ULK1 inh: -2

How did Nc1c(N=Nc2ccc(-c3ccc(N=Nc4cc(S(=O)(=O)O)c5ccccc5c4N)cc3)cc2)cc(S(=O)(=O)O)c2ccccc12 do in these assays?
ULK1 inh: 56*

What do the screens show for `O=C1CCCN1CCn1cnc2c(Nc3ccc(N4CCOCC4)cc3)nc(-c3ccccc3)nc21`?
ASK1 primary: 7; ULK1 inh: -2

How did CC(=O)Nc1ccc(NC(=O)Cc2cn(-c3ccc(Nc4ccnn4C)nn3)c3ccccc23)cc1 do in these assays?
ASK1 primary: 1; ULK1 inh: 34

Results for c1ccc(Oc2ccc(Nc3nc(N4CCOCC4)nc4c3ncn4-c3ccsc3)cc2)cc1 ?
ASK1 primary: 24; ULK1 inh: 2

How did COc1cc2nc(Nc3cccc(N(C)C)c3)nc(Nc3ccc(N4CCOCC4)cc3)c2cc1OC do in these assays?
ASK1 primary: 56*; ULK1 inh: -4; AlphaScreen intf: 6.4*

What do the screens show for `Cc1cc(NC2CCN(Cc3ccccc3)CC2)nc(Nc2cccc(N(C)C)c2)n1`?
ASK1 primary: 50*; ULK1 inh: 21; AlphaScreen intf: 8.6*

How did CCCN(CCC)c1nc(-c2ccncc2)nc2cnccc12 do in these assays?
ASK1 primary: 0; ULK1 inh: 4

What do the screens show for `O=C(NCCCN1CCCC1=O)c1cc(Nc2ccc(N3CCOCC3)cc2)nc2ccccc12`?
ASK1 primary: 4; ULK1 inh: 4

What do the screens show for `CCN(CC)c1nc(NCc2ccccc2)nc(Nc2ccncn2)n1`?
ASK1 primary: 3; ULK1 inh: 12

Results for Nc1cccc(-c2nc3ncnc(Nc4ccc(Oc5ccccc5)cc4)c3[nH]2)c1 ?
ASK1 primary: 5; ULK1 inh: -2

How did c1nc2nc(NCCN3CCOCC3)nc(NCCN3CCOCC3)c2[nH]1 do in these assays?
ASK1 primary: -8; ULK1 inh: 3

What do the screens show for `CC(C)(C)c1ncn(-c2ccc(Nc3nccc(-n4cnc(Nc5ccccc5)n4)n3)cc2)n1`?
ASK1 primary: -6; ULK1 inh: -10

What do the screens show for `CC(C)n1c(Nc2ccc3ncccc3c2)nc2c(NCCc3ccc(O)cc3)ncnc21`?
ASK1 primary: -11; ULK1 inh: -9

How did CCCNc1nc(N2CCN(c3ccccn3)CC2)nc2c1ncn2-c1ccsc1 do in these assays?
ASK1 primary: 16; ULK1 inh: 5

How did CC(C)n1c(-c2ccc(C(N)=O)cc2)nc2c(Nc3ccc(Oc4ccccc4)cc3)ncnc21 do in these assays?
ASK1 primary: 37*; ULK1 inh: -29; AlphaScreen intf: >20

How did Cc1nc(C)n(-c2ccc(Nc3nccc(-c4cc(F)cc(-c5ncco5)c4)n3)cc2)n1 do in these assays?
ASK1 primary: 38*; ULK1 inh: 13; AlphaScreen intf: >19

Results for COc1cc(Nc2cc(Nc3ccccc3)ncn2)cc(OC)c1OC ?
ASK1 primary: 8; ULK1 inh: -2

High-throughput results (PubChem)
